Results as given in PubChem BioAssay (NCATS).
Records with an inconclusive call do not appear. Calls of active or inactive are those of the source. The call rests on the fitted dose curve; in most records, active means well fitted cell-killing curve with a large enough effect; inconclusive means small, poorly fitted or top-dose-only effect, or effect the other way; inactive means flat fitted curve, though single readings scatter.

Tests used:
Experiment in all cases: Primary qHTS to identify gynecologic anti-cancer compounds using libraries of approved drugs and bioactive compounds (AID 1345084); further: nearly all actives have a fitted effect of over 55% in size
C33A = conditions: Gynecologic cancer cell panel viability, ATPlite luminescence, 48 h; series mostly up to 57.5 µM
Summary of the method: (§1)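 ATP-based viability (ATPlite), 1,000 cells/well, 16 h pre-incubation, 48 h compound at 37 C, 5% CO2, 15 min RT before read.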

CAOV3 = conditions: Gynecologic cancer cell panel viability, ATPlite luminescence, 48 h; series mostly up to 57.5 µM
Summary of the method: as §1

CASKI = conditions: Gynecologic cancer cell panel viability, ATPlite luminescence, 48 h; series mostly up to 57.5 µM
Summary of the method: as §1

Es-2 = conditions: Gynecologic cancer cell panel viability, ATPlite luminescence, 48 h; series mostly up to 57.5 µM
Summary of the method: as §1

HeLa = conditions: Gynecologic cancer cell panel viability, ATPlite luminescence, 48 h; series mostly up to 57.5 µM
Summary of the method: as §1

Hek293T = conditions: Gynecologic cancer cell panel viability, ATPlite luminescence, 48 h, control line for the selectivity index; series mostly up to 57.5 µM
Summary of the method: as §1

JEG-3 = conditions: Gynecologic cancer cell panel viability, ATPlite luminescence, 48 h; series mostly up to 57.5 µM
Summary of the method: as §1

OV90 = conditions: Gynecologic cancer cell panel viability, ATPlite luminescence, 48 h; series mostly up to 57.5 µM
Summary of the method: as §1

Measured: Potency

CC1(C)CC[C@]2(C(=O)O[C@@H]3O[C@H](CO)[C@@H](O)[C@H](O)[C@H]3O)CC[C@]3(C)C(=CCC4[C@@]5(C)CC[C@H](O[C@@H]6O[C@H](C(=O)O)[C@H](O)[C@H](O)[C@H]6O)C(C)(C)C5CC[C@]43C)[C@@H]2C1 (stereo partly drawn)
inactive: C33A | CAOV3 | CASKI | Es-2 | HeLa | Hek293T | JEG-3 | OV90

Cc1nc(C#Cc2ccnc(Cl)c2)c(C)n1-c1ccc(OC(F)(F)F)cc1
inactive: C33A | CAOV3 | CASKI | Es-2 | HeLa | Hek293T | JEG-3 | OV90

CC1OC2OC(=O)C3(C)CC4C5(CO5)C5=CC(=O)OC(C)(C)C5=CC(=O)C4(C)C(C1=O)C23 (stereo not drawn)
inactive: C33A | CAOV3 | CASKI | Es-2 | HeLa | Hek293T | JEG-3 | OV90

CCn1c(=O)c(-c2ccc(-c3cncs3)cc2Cl)cc2cnc(Nc3ccc(N4CCN(C)CC4)cc3)nc21
inactive: C33A | CAOV3 | CASKI | Es-2 | HeLa | Hek293T | JEG-3 | OV90

COc1cc(OC)c2c(=O)[nH]c(-c3cc(C)c(OCCO)c(C)c3)nc2c1
inactive: C33A | CAOV3 | CASKI | Es-2 | HeLa | Hek293T | JEG-3 | OV90

Cc1cccc(C#Cc2cc(F)cc(C#N)c2)n1
inactive: C33A | CAOV3 | CASKI | Es-2 | HeLa | Hek293T | JEG-3 | OV90

O=C(Nc1ccccc1)N1CCC(Cc2cnc3ccccc3c2)CC1
inactive: C33A | CAOV3 | CASKI | Es-2 | HeLa | Hek293T | JEG-3 | OV90

CC(=O)OC/C(=C/C(=O)O)CC[C@@H]1C(C=O)=CC[C@@H]2C(C)(C)CCC[C@@]12C
inactive: C33A | CAOV3 | CASKI | Es-2 | HeLa | Hek293T | JEG-3 | OV90

OC[C@H]1O[C@@H](OC/C=C/c2ccc(O)cc2)[C@H](O)[C@@H](O)[C@@H]1O
inactive: C33A | CAOV3 | CASKI | Es-2 | HeLa | Hek293T | JEG-3 | OV90

CNC(=O)COC(=O)N1CCC(CCc2ccc(Cl)cc2)CC1
inactive: C33A | CAOV3 | CASKI | Es-2 | HeLa | Hek293T | JEG-3 | OV90

Cc1cnn(-c2ccccc2)c1NC(=O)COCc1ccccc1
inactive: C33A | CAOV3 | CASKI | Es-2 | HeLa | Hek293T | JEG-3 | OV90

COc1ccc(C2(CNC(=O)c3ccc(NC(=O)c4ccco4)cc3)CCOCC2)cc1
inactive: C33A | CAOV3 | CASKI | Es-2 | HeLa | Hek293T | JEG-3 | OV90

CC1(C=O)CCCC2(C)C1CCC13CC(CO)C(CCC12)C3 (stereo not drawn)
inactive: C33A | CAOV3 | CASKI | Es-2 | HeLa | Hek293T | JEG-3 | OV90

Cc1cc(F)ccc1-c1nc(NCCN=C(N)NC#N)nc2c1ccc(=O)n2-c1c(F)cccc1F
inactive: C33A | CAOV3 | CASKI | Es-2 | HeLa | Hek293T | JEG-3 | OV90

Cc1cn2c(n1)Cc1ccc(Cl)cc1C(c1ccc(N)cc1)=N2
inactive: C33A | CAOV3 | CASKI | Es-2 | HeLa | Hek293T | JEG-3 | OV90

CCC(CC)Nc1nc(C)c(-c2ccc(OC(F)(F)F)cc2OC)nc1OC
inactive: C33A | CAOV3 | CASKI | Es-2 | HeLa | Hek293T | JEG-3 | OV90

O=C(Nc1cc(C(F)(F)F)ccc1N1CCCCC1)c1ccncc1
inactive: C33A | CAOV3 | CASKI | Es-2 | HeLa | Hek293T | JEG-3 | OV90

CC(=O)OC[C@]12[C@H](OC(C)=O)[C@H](OC(=O)c3ccccc3)[C@@H]3[C@@H](OC(C)=O)[C@]1(OC3(C)C)[C@H](C)C[C@H](OC(C)=O)[C@@H]2OC(=O)c1ccccc1
inactive: C33A | CAOV3 | CASKI | Es-2 | HeLa | Hek293T | JEG-3 | OV90

CC(C)(CO)c1cc2cc(NC(=O)C3(c4ccc5c(c4)OC(F)(F)O5)CC3)c(F)cc2n1CC(O)CO (stereo not drawn)
inactive: C33A | CAOV3 | CASKI | Es-2 | HeLa | Hek293T | JEG-3 | OV90

Cn1c(SCC(=O)N2CCC[C@H]2C(=O)Nc2ccccc2-c2ccccc2)nc2ccccc21
inactive: C33A | CAOV3 | CASKI | Es-2 | HeLa | Hek293T | JEG-3 | OV90

Cc1ccc(N2CCN(S(=O)(=O)N3CCCCC3)CC2)c(C)c1
inactive: C33A | CAOV3 | CASKI | Es-2 | HeLa | Hek293T | JEG-3 | OV90
